PubChem BioAssay (EPA / NIEHS)
Calls of active or inactive are those of the source. How the source made its calls: active means hit-call score of the fitted dose curve at least 0.9, where 1 is the maximum; inactive means score below 0.9.

Assays:
Details in all cases: mRNA level, 48 h; actives raise or lower the signal
[1] = read-out: growth arrest and DNA damage 45 (GADD45A), GADD45A (gene 1647); test: LTEA_HepaRG_GADD45A: Life Technologies and Expression Analysis (LTEA) Assay for growth arrest and DNA damage 45 (GADD45A) using HepaRG (AID 2283458)
Procedure, shortened: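 Transcript induction or loss, quantified by TaqMan qRT-PCR against three housekeeping genes, is the read-out. HepaRG cells received chemicals for 48 h across eight half-log concentrations from 100 uM in 0.5% DMSO; gain and loss fitted relative to DMSO.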

[2] = read-out: ABC Transporter (ABCB1), ABCB1 (gene 5243); test: LTEA_HepaRG_ABCB1: Life Technologies and Expression Analysis (LTEA) Assay for ABC Transporter (ABCB1) using HepaRG (AID 2283460)
Procedure, shortened: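 ABCB1 transcript level measured by TaqMan qRT-PCR against three housekeeping genes after 48 h chemical exposure of differentiated HepaRG cells. Top concentration 100 uM, half-log steps, eight points, 0.5% DMSO vehicle; bidirectional fit relative to DMSO.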

[3] = read-out: growth arrest and DNA damage 45 (GADD45B), GADD45B (gene 4616); test: LTEA_HepaRG_GADD45B: Life Technologies and Expression Analysis (LTEA) Assay for growth arrest and DNA damage 45 (GADD45B) using HepaRG (AID 2283461)
Procedure, shortened: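 Human HepaRG monolayers receive chemicals for 48 h at eight half-log concentrations, highest 100 uM, in 0.5% DMSO. Expression is measured by TaqMan qRT-PCR and normalized to ACTB, GAPDH and POLR2A.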

[4] = read-out: ABC Transporter (ABCC3), ABCC3 (gene 8714); test: LTEA_HepaRG_ABCC3: Life Technologies and Expression Analysis (LTEA) Assay for ABC Transporter (ABCC3) using HepaRG (AID 2283462)
Procedure, shortened: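 Transcriptional change of ABCC3 in HepaRG after 48 h treatment, determined by qRT-PCR normalized to endogenous controls. Concentrations spanned eight half-log steps to 100 uM in 0.5% DMSO.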

[5] = read-out: ABC Transporter (ABCB11), ABCB11 (gene 8647); test: LTEA_HepaRG_ABCB11: Life Technologies and Expression Analysis (LTEA) Assay for ABC Transporter (ABCB11) using HepaRG (AID 2283463)
Procedure, shortened: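 ABCB11 transcript levels quantified by TaqMan qRT-PCR against three housekeeping genes after 48 h chemical exposure of HepaRG cultures. Concentrations up to 100 uM in half-log steps, 0.5% DMSO vehicle; both induction and suppression scored.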

[6] = read-out: ABC Transporter (ABCC2), ABCC2 (gene 1244); test: LTEA_HepaRG_ABCC2: Life Technologies and Expression Analysis (LTEA) Assay for ABC Transporter (ABCC2) using HepaRG (AID 2283464)
Procedure, shortened: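 After plating and 48 h culture, HepaRG medium is replaced with serum-free induction medium and chemicals are added (8 concentrations, max 100 uM, 0.5% DMSO) for 48 h. Total RNA then undergoes qRT-PCR for ABCC2 with housekeeping normalization.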

[7] = read-out: Broad substrate specificity ATP-binding cassette transporter ABCG2 (Homo sapiens) (UniProt Q9UNQ0); test: LTEA_HepaRG_ABCG2: Life Technologies and Expression Analysis (LTEA) Assay for ABC Transporter (ABCG2) using HepaRG (AID 2283465)
Procedure, shortened: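 ABCG2 transcript was quantified by TaqMan qRT-PCR against three housekeeping genes in HepaRG cells. Cells were treated in duplicate for 48 h across an 8-point half-log series up to 100 uM, with 0.5% DMSO vehicle. Gain or loss versus DMSO was fit.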

[8] = read-out: ATP-citrate lyase (ACLY), ACLY (gene 47); test: LTEA_HepaRG_ACLY: Life Technologies and Expression Analysis (LTEA) Assay for ATP-citrate lyase (ACLY) using HepaRG (AID 2283466)
Procedure, shortened: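 ACLY mRNA quantified by qRT-PCR on Fluidigm arrays against three housekeeping genes, after 48 h chemical treatment of HepaRG cells (top concentration 100 uM, half-log steps, 0.5% DMSO vehicle). Up- or down-regulation fitted relative to DMSO.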

[9] = read-out: Peroxisomal acyl-coenzyme A oxidase 1 (ACOX1) gene, ACOX1 (gene 51); test: LTEA_HepaRG_ACOX1: Life Technologies and Expression Analysis (LTEA) Assay for Peroxisomal acyl-coenzyme A oxidase 1 (ACOX1) gene using HepaRG (AID 2283467)
Procedure, shortened: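 ACOX1 transcript levels were quantified by TaqMan qRT-PCR against three housekeeping genes after 48 h chemical exposure of differentiated human HepaRG cells. Exposure used eight half-log steps topping at 100 uM, 0.5% DMSO vehicle, in duplicate. Bidirectional curve fits were made relative to DMSO.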

[10] = read-out: Forkhead box O3 (FOXO3), FOXO3 (gene 2309); test: LTEA_HepaRG_FOXO3: Life Technologies and Expression Analysis (LTEA) Assay for Forkhead box O3 (FOXO3) using HepaRG (AID 2283459)
Procedure, shortened: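 FOXO3 transcript measured by qRT-PCR (normalized to ACTB, GAPDH, POLR2A) after 48 h exposure of HepaRG cells in serum-free induction medium. Duplicates, eight half-log concentrations up to 100 uM, 0.5% DMSO; gain or loss fitted against DMSO.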

Measured: AC50

Broad substrate specificity ATP-binding cassette transporter ABCG2 (Homo sapiens), sequence (Q9UNQ0 whole entry, looked up): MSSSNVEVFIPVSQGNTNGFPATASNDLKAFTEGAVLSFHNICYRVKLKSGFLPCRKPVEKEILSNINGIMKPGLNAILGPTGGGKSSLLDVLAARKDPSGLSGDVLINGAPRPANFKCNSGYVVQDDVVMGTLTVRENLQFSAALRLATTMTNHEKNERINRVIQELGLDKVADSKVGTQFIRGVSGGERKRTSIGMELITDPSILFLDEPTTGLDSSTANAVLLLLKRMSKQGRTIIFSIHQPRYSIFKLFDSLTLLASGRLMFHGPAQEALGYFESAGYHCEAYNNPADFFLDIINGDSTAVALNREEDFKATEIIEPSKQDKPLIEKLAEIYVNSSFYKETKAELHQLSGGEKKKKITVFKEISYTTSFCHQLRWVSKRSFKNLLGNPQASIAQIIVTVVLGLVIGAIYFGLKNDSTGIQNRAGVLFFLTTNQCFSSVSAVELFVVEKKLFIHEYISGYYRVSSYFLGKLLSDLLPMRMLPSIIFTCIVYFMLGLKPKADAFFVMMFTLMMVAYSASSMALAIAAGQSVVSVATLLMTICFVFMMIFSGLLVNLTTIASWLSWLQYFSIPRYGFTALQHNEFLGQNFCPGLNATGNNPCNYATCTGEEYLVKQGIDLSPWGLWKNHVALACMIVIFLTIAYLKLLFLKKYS

CN1CCN(c2ccccc2/C=C2\SCCN(c3ccc(Cl)c(Cl)c3)C2=O)CC1
active: [3] 50 µM | [4] 11.5 µM | [5] 22.5 µM
not listed: [10]
inactive: all other assays above

COCC(C)O (stereo not given)
inactive: all assays above

CCCCCCCCOC(=O)CCCCCCCCC(=O)OCCCCCCCC
not listed: [5] | [8] | [10]
inactive: all other assays above

Cc1cc(C)c(O)c(C)c1
active: [6] 26.8 µM
not listed: [5] | [8] | [10]
inactive: all other assays above

CC(=O)NC1(c2cccc(F)c2)CCN(CC[C@@]2(c3ccc(Cl)c(Cl)c3)CN(c3ccccc3)C(=O)CO2)CC1
active: [2] 68.7 µM | [5] 20.8 µM | [6] 71.9 µM
not listed: [8] | [10]
inactive: all other assays above

CN(C)C=O
not listed: [5] | [10]
inactive: all other assays above

NC(=O)N1C(=O)C(C(=O)c2cc(Cl)cs2)c2cc(F)c(Cl)cc21 (stereo not given)
active: [1] 36 µM | [2] 19.4 µM | [3] 28.1 µM | [4] 12.8 µM | [6] 27.7 µM | [7] 50 µM | [9] 50 µM

Oc1cccc(O)c1
not listed: [5] | [10]
inactive: all other assays above

OCCC(F)(F)C(F)(F)C(F)(F)C(F)(F)C(F)(F)C(F)(F)F
not listed: [5] | [8] | [10]
inactive: all other assays above

C=C(C)C(=O)OCCC(F)(F)C(F)(F)C(F)(F)C(F)(F)C(F)(F)C(F)(F)F
not listed: [5] | [10]
inactive: all other assays above

CCC(=C(c1ccc(O)cc1)c1ccc(OCCN(C)C)cc1)c1ccccc1
active: [4] 82.1 µM | [6] 86.1 µM
inactive: [1] | [2] | [3] | [7] | [9]

CCCCCCCCC(=O)O
not listed: [5] | [10]
inactive: all other assays above

COc1ccc([N+](=O)[O-])cc1N
not listed: [5] | [8] | [10]
inactive: all other assays above

c1ccc2c(c1)ccc1ccccc12
active: [6] 9.92 µM | [7] 9.4 µM
not listed: [5] | [10]
inactive: all other assays above

CCCCCCCC(=O)O
active: [2] 12.4 µM | [9] 12.5 µM
inactive: [1] | [3] | [4] | [6] | [7]

OCCC(F)(F)C(F)(F)C(F)(F)C(F)(F)C(F)(F)C(F)(F)C(F)(F)C(F)(F)F
not listed: [5] | [8] | [10]
inactive: all other assays above

c1ccc2c(c1)Cc1ccccc1-2
not listed: [5] | [8] | [10]
inactive: all other assays above

CC[C@H](C)[C@@H](C(=O)O)n1sc2ccccc2c1=O
not listed: [5] | [8] | [10]
inactive: all other assays above

CCCOc1sc(C(=O)N2CCC(c3cc(CN)ccc3F)CC2)c(C)c1Br
not listed: [5] | [10]
inactive: all other assays above

CCN(CC)CCNc1ccc(CNC=O)c2sc3ccc(OC)cc3c(=O)c12
active: [2] 60.8 µM | [3] 11.4 µM | [4] 86.6 µM | [6] 77.5 µM | [7] 9.65 µM | [8] 83.2 µM | [9] 50 µM
inactive: [1]

CCCCOCCO
not listed: [5] | [10]
inactive: all other assays above

CC[C@H](c1ccc(O)cc1)[C@@H](CC)c1ccc(O)cc1
inactive: [4] | [5] | [7]
active: [1] 77 µM | [2] 77.5 µM | [3] 66.9 µM | [6] 94.4 µM | [9] 77.8 µM

CCOC(=O)CC(O)(CC(=O)OCC)C(=O)OCC
not listed: [5] | [8] | [10]
inactive: all other assays above

CCCCC(CC)COC(=O)CCCCC(=O)OCC(CC)CCCC (stereo not given)
not listed: [5] | [8] | [10]
inactive: all other assays above

CC(C)(C)CC(C)(C)c1ccc(O)c(-n2nc3ccccc3n2)c1
active: [2] 50 µM | [6] 50 µM | [7] 30.6 µM
not listed: [5] | [10]
inactive: all other assays above

N#C[C@@H]1CC(F)(F)CN1C(=O)CNC1CC2CCC(C1)N2c1ncccn1 (stereo not given in full)
not listed: [5] | [8] | [10]
inactive: all other assays above

O=C(O)c1ccccc1C(c1ccc(O)cc1)c1ccc(O)cc1
not listed: [8] | [10]
inactive: all other assays above

Cc1cc(CCN2CCN(c3nsc4ccccc34)CC2)cc2c1NC(=O)CC2(C)C
active: [2] 79.8 µM | [6] 85.1 µM | [7] 32 µM | [9] 75.2 µM
inactive: [1] | [3] | [4]

OC1CCC(C2CCCCC2)CC1 (stereo not given)
not listed: [5] | [10]
inactive: all other assays above

CC(C)(C)c1cccc(C(C)(C)C)c1O
not listed: [8] | [10]
inactive: all other assays above

CCc1nn(C2CCCCC2)c2cc(C3(C#N)CCC(C(=O)O)CC3)ccc12 (stereo not given)
active: [1] 77.6 µM | [2] 12.4 µM | [7] 13 µM
inactive: [3] | [4] | [6] | [9]

c1ccc2cc3c(ccc4ccccc43)cc2c1
inactive: [1] | [4] | [6] | [7]
active: [2] 13.2 µM | [3] 20.1 µM | [9] 18.8 µM

O=C(OCCOCCOC(=O)c1ccccc1)c1ccccc1
not listed: [5] | [8] | [10]
inactive: all other assays above
